# Assays:
# Assay in all cases: DAPPL (digital affinity profiling via proximity ligation, sequencing); 10 mM Tris-HCl pH 7.5, 50 mM NaCl, 1 mM DTT, 4% glycerol, room temperature, 30 min; GST-TFs on glutathione beads, 16-mer random dsDNA library, 0.1% formaldehyde crosslink after washing; high values mean tight binding
# FEV = biological target: T1, FEV (Homo sapiens, UniProt Q99581 1-238); conditions: protein: recombinant; tags: N-terminal GST; dsDNA, one strand shown
# T1 sequence: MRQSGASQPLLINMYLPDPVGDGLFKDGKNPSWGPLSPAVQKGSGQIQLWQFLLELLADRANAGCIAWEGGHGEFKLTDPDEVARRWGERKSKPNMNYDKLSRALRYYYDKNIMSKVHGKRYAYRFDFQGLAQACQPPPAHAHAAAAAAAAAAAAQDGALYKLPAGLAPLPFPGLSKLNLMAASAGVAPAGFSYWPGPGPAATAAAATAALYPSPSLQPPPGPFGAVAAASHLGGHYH
# Procedure, shortened: (§1)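 In yeast, human transcription factors were expressed with a GST fusion, then pulled down on glutathione beads and given DNA barcodes. Pooled with a tag-only sample, they were exposed to 200 nmole of a 16-mer random double-stranded DNA library (Tris/NaCl/DTT/glycerol buffer, room temperature, 30 min), washed, crosslinked with 0.1% formaldehyde, proximity-ligated using BsaI/T4 ligase for 1 h at 37 °C, PCR-amplified and read on an Illumina NextSeq500. Each hexamer's frequency of reads for a factor, divided by the matching frequency for the tag-only sample, gives the binding signal.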
# ETV5 = ETV5 (Homo sapiens, UniProt P41161 1-510); conditions: protein: recombinant; tags: N-terminal GST; dsDNA, one strand shown
# Procedure, shortened: as §1
# HSF1 = HSF1 (Homo sapiens, UniProt Q00613 1-529); conditions: protein: recombinant; tags: N-terminal GST; chain copies: 3; dsDNA, one strand shown
# Procedure, shortened: as §1
# SPIC = biological target: T2, SPIC (Homo sapiens, UniProt Q8N5J4 1-248); conditions: protein: recombinant; tags: N-terminal GST; dsDNA, one strand shown
# T2 sequence: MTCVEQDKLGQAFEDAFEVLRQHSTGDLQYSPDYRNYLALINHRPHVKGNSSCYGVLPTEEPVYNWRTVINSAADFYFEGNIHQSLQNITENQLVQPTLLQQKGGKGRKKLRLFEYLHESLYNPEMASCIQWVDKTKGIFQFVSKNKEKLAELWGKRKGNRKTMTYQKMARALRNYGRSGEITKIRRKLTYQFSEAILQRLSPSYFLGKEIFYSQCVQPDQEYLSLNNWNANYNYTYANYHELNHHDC
# Procedure, shortened: as §1
# ELF4 = ELF4 (Homo sapiens, UniProt Q99607 1-663); conditions: protein: recombinant; tags: N-terminal GST; dsDNA, one strand shown
# Procedure, shortened: as §1
# ELK4 = biological target: T3, ELK4 (Homo sapiens, UniProt P28324-2 1-405); conditions: protein: recombinant; tags: N-terminal GST; dsDNA, one strand shown
# T3 sequence: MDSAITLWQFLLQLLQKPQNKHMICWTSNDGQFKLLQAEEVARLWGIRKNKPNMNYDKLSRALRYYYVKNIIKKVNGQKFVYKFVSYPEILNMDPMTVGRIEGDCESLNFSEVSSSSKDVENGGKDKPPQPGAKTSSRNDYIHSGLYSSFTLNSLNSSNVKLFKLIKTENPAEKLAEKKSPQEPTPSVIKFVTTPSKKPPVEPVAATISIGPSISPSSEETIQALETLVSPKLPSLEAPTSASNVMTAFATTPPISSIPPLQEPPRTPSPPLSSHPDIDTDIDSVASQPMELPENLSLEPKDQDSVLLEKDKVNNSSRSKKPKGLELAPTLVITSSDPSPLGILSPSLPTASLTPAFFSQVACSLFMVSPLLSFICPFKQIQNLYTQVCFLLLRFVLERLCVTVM
# Procedure, shortened: as §1
# ETV2 = biological target: T4, ETV2 (Homo sapiens, UniProt O00321 1-342); conditions: protein: recombinant; tags: N-terminal GST; dsDNA, one strand shown
# T4 sequence: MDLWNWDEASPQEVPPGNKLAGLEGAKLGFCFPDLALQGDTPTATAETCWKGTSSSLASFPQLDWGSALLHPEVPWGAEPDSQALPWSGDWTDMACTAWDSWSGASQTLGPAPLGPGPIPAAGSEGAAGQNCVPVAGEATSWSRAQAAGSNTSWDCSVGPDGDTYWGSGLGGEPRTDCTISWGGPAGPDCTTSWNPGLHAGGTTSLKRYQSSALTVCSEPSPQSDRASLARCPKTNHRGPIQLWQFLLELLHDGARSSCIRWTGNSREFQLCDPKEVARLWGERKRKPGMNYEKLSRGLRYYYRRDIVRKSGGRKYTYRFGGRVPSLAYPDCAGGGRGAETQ
# Procedure, shortened: as §1
# ELF3 = biological target: T5, ELF3 (Homo sapiens, UniProt P78545 1-371); conditions: protein: recombinant; tags: N-terminal GST; dsDNA, one strand shown
# T5 sequence: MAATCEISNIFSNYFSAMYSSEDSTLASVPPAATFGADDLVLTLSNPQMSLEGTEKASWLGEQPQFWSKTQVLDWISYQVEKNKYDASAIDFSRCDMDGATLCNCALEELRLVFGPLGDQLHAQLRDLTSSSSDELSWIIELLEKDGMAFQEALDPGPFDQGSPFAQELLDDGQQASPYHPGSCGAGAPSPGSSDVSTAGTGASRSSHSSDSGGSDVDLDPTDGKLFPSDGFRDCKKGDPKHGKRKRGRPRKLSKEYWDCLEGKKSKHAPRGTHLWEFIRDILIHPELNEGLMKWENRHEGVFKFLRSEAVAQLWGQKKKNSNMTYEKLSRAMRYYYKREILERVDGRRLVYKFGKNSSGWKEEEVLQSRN
# Procedure, shortened: as §1
# CRX = CRX (Homo sapiens, UniProt O43186 1-299); conditions: protein: recombinant; tags: N-terminal GST; dsDNA, one strand shown
# Procedure, shortened: as §1
# ETV1 = ETV1 (Homo sapiens, UniProt P50549 1-477); conditions: protein: recombinant; tags: N-terminal GST; dsDNA, one strand shown
# Procedure, shortened: as §1
# ERF = biological target: T6, ERF (Homo sapiens, UniProt P50548 1-548); conditions: protein: recombinant; tags: N-terminal GST; dsDNA, one strand shown
# T6 sequence: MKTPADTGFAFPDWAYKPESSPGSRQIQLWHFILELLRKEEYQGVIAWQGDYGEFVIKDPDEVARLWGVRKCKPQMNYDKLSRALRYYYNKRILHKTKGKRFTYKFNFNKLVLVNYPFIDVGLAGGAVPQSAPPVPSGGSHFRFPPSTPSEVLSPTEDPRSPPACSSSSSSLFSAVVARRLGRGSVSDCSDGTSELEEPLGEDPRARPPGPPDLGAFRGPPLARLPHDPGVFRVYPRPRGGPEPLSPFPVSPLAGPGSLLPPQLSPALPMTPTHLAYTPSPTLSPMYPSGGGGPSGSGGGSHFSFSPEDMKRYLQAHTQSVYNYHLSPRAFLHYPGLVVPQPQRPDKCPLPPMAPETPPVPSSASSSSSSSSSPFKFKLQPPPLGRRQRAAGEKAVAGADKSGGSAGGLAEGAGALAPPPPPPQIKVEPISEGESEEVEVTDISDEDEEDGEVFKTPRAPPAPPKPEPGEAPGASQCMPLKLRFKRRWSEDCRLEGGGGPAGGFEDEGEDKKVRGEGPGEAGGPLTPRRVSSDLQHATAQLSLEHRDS
# Procedure, shortened: as §1
# ETV3L = biological target: T7, ETV3L (Homo sapiens, UniProt Q6ZN32 1-361); conditions: protein: recombinant; tags: N-terminal GST; dsDNA, one strand shown
# T7 sequence: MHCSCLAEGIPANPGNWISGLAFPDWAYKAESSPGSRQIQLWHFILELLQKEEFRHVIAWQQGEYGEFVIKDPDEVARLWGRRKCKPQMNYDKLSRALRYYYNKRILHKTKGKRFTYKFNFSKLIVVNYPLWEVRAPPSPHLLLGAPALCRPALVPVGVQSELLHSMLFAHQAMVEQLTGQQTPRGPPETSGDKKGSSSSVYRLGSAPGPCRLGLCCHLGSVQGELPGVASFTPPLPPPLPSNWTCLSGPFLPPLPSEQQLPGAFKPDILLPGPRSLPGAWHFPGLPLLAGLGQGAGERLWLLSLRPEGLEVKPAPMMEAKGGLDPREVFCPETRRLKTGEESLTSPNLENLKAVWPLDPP
# Procedure, shortened: as §1
# ETS2 = biological target: T8, ETS2 (Homo sapiens, UniProt P15036 1-469); conditions: protein: recombinant; tags: N-terminal GST; dsDNA, one strand shown
# T8 sequence: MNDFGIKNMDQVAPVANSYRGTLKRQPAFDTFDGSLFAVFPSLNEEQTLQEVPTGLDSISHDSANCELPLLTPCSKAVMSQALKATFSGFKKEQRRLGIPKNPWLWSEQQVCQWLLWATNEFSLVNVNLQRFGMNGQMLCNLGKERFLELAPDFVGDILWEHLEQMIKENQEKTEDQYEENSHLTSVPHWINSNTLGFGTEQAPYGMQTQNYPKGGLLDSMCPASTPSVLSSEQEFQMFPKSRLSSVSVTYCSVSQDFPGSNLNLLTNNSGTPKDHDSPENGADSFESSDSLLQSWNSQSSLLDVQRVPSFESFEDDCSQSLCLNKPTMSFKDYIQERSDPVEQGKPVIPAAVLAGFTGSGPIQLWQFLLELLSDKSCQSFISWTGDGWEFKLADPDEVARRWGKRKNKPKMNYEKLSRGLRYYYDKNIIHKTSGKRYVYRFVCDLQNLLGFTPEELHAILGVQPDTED
# Procedure, shortened: as §1
# SPDEF = biological target: T9, SPDEF (Homo sapiens, UniProt O95238 1-335); conditions: protein: recombinant; tags: N-terminal GST; dsDNA, one strand shown
# T9 sequence: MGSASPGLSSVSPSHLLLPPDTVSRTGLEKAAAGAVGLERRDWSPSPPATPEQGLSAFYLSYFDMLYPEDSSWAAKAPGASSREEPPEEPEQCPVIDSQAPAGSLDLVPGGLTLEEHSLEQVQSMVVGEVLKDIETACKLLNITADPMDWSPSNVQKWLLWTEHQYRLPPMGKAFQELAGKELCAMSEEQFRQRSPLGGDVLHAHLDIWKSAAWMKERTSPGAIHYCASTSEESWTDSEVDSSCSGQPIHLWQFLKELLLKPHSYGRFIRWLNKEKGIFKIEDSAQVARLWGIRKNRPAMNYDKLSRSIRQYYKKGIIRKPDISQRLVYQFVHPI
# Procedure, shortened: as §1
# ETV7 = biological target: T10, ETV7 (Homo sapiens, UniProt Q9Y603 1-341); conditions: protein: recombinant; tags: N-terminal GST; dsDNA, one strand shown
# T10 sequence: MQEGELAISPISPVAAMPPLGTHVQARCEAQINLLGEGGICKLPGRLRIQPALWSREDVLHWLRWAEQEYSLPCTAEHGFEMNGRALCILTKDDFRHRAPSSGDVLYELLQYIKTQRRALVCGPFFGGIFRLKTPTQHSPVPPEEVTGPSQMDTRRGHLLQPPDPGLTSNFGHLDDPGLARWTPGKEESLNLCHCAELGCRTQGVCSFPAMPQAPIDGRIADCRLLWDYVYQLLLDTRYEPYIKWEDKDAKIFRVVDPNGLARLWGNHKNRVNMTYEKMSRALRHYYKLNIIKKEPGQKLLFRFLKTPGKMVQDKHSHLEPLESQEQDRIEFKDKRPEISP
# Procedure, shortened: as §1
# ELF5 = biological target: T11, ELF5 (Homo sapiens, UniProt Q9UKW6-2 1-255); conditions: protein: recombinant; tags: N-terminal GST; dsDNA, one strand shown
# T11 sequence: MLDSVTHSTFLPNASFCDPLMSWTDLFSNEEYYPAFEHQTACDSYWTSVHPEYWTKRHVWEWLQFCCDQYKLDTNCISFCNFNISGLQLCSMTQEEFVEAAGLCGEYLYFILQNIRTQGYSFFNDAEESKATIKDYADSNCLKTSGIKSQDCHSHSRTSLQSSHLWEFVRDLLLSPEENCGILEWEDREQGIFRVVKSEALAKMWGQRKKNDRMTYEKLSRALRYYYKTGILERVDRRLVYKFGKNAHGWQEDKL
# Procedure, shortened: as §1
# ETV3 = biological target: T12, ETV3 (Homo sapiens, UniProt P41162-2 1-143); conditions: protein: recombinant; tags: N-terminal GST; dsDNA, one strand shown
# T12 sequence: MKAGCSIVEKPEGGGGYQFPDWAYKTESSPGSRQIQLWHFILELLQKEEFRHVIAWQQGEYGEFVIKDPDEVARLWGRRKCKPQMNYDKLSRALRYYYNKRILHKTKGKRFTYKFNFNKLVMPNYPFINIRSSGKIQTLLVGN
# Procedure, shortened: as §1
# ETV6 = ETV6 (Homo sapiens, UniProt P41212 1-452); conditions: protein: recombinant; tags: N-terminal GST; dsDNA, one strand shown
# Procedure, shortened: as §1
# Sequence of ETV5 (P41161 whole entry): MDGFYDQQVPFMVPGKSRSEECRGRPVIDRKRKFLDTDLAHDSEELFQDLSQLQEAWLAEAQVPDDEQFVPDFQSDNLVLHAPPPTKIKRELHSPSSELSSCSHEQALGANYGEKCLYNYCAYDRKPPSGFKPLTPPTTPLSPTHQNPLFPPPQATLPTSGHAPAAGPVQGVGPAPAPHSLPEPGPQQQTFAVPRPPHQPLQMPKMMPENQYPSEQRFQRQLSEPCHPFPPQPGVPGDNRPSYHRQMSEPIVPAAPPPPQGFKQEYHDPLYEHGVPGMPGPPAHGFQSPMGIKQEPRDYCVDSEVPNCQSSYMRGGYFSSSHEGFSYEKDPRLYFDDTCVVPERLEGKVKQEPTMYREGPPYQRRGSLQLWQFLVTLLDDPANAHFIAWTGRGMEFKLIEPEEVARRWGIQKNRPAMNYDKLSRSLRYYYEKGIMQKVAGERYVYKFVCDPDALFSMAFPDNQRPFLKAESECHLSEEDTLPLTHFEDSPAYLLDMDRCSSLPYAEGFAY
# Sequence of ELF4 (Q99607 whole entry): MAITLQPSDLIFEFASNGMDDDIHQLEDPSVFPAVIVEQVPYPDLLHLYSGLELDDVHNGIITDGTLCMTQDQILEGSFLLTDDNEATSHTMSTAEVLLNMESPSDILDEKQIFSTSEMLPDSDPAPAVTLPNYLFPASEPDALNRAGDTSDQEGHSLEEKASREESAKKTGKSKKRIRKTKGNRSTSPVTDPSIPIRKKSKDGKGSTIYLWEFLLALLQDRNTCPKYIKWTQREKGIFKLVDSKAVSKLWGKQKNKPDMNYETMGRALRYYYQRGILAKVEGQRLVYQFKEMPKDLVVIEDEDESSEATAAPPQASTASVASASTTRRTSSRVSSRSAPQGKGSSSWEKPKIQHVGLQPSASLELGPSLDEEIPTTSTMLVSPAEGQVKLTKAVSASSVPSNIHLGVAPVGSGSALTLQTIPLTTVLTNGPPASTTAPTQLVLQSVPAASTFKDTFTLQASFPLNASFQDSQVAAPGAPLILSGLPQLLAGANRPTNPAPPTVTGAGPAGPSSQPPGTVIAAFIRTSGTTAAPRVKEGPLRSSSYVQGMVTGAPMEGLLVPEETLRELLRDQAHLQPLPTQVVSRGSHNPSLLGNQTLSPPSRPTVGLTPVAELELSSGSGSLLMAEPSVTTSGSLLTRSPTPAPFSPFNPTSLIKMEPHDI
# Sequence of HSF1 (Q00613 whole entry): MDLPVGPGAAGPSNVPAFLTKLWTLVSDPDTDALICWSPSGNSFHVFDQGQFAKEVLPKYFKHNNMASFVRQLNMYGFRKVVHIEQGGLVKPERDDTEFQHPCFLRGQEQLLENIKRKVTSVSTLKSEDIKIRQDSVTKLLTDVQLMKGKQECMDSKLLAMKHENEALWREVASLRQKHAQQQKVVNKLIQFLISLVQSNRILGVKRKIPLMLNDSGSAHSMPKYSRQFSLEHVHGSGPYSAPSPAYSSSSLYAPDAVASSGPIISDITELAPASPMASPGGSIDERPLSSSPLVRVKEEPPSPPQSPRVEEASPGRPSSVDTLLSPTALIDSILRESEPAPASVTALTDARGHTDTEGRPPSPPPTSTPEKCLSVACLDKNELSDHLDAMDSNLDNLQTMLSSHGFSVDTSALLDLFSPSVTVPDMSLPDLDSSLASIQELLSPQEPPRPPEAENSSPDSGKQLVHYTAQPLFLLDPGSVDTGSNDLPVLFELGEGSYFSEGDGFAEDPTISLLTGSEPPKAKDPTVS
# Sequence of ETV6 (P41212 whole entry): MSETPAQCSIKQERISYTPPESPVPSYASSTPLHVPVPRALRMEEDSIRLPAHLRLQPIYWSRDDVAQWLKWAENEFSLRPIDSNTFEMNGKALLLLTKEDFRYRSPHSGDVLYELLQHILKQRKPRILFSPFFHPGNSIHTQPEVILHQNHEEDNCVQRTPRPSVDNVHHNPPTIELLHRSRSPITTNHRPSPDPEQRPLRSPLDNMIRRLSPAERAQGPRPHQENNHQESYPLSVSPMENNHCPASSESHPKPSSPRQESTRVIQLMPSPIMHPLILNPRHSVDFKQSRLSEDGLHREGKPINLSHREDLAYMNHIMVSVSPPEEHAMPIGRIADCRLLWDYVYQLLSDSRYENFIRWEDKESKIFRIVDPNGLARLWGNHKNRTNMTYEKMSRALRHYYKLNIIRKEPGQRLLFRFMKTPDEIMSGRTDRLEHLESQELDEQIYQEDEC
# Sequence of ETV1 (P50549 whole entry): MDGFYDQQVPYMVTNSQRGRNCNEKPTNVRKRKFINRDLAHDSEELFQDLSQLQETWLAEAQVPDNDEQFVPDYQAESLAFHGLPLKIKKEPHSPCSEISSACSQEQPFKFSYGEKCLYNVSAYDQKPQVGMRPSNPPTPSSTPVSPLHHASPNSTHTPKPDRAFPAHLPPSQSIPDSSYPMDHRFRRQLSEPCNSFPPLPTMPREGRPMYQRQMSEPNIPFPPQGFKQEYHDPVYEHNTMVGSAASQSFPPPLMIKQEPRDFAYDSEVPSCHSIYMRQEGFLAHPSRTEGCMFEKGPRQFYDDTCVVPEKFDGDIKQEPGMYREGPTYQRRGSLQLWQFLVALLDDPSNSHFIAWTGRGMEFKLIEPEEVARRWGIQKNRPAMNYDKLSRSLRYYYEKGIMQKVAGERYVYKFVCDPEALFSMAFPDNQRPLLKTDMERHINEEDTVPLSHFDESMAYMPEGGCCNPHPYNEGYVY
# Sequence of CRX (O43186 whole entry): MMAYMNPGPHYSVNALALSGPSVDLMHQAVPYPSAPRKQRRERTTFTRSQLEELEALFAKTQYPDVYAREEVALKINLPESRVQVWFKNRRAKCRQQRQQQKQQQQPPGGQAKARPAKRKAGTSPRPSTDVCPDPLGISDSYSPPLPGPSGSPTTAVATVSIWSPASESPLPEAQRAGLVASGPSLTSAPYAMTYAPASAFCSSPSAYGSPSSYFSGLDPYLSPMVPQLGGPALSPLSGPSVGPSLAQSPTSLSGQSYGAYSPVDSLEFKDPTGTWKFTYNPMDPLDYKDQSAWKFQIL
sequence,measurement,setting,value
TTTACG,binding signal,FEV,"1.26 fold enrichment (6-mer frequency, TF over GST control)"
same,binding signal,ETV5,"1.28 fold enrichment (6-mer frequency, TF over GST control)"
same,binding signal,HSF1,"1.32 fold enrichment (6-mer frequency, TF over GST control)"
same,binding signal,SPIC,"1.24 fold enrichment (6-mer frequency, TF over GST control)"
same,binding signal,ELF4,"1.32 fold enrichment (6-mer frequency, TF over GST control)"
same,binding signal,ELK4,"1.29 fold enrichment (6-mer frequency, TF over GST control)"
same,binding signal,ETV2,"1.33 fold enrichment (6-mer frequency, TF over GST control)"
same,binding signal,ELF3,"1.28 fold enrichment (6-mer frequency, TF over GST control)"
same,binding signal,CRX,"1.62 fold enrichment (6-mer frequency, TF over GST control)"
same,binding signal,ETV1,"1.32 fold enrichment (6-mer frequency, TF over GST control)"
same,binding signal,ERF,"1.22 fold enrichment (6-mer frequency, TF over GST control)"
same,binding signal,ETV3L,"1.31 fold enrichment (6-mer frequency, TF over GST control)"
same,binding signal,ETS2,"1.29 fold enrichment (6-mer frequency, TF over GST control)"
same,binding signal,SPDEF,"1.26 fold enrichment (6-mer frequency, TF over GST control)"
same,binding signal,ETV7,"1.25 fold enrichment (6-mer frequency, TF over GST control)"
same,binding signal,ELF5,"1.32 fold enrichment (6-mer frequency, TF over GST control)"
same,binding signal,ETV3,"1.19 fold enrichment (6-mer frequency, TF over GST control)"
same,binding signal,ETV6,"1.27 fold enrichment (6-mer frequency, TF over GST control)"
